20 molecules from PubChem BioAssay (NCATS) can be followed below.

Test [1] deals with Rap guanine nucleotide exchange factor 3 (Homo sapiens) (UniProt O95398). As to the kind of experiment: Confirmatory qHTS for antagonist of cAMP-regulated guanine nucleotide exchange factor 3 (EPAC1) (AID 1645880). Also: nearly all actives have a fitted effect of over 55% in size. Also: potency is read from the fitted curve at half-maximal effect.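 As to activity, negative = inhibition: plate controls were DMSO only for no effect and full effect of the ATA control for full effect.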 The following applies: EPAC1 Rap1B-BODIPY-GDP exchange, fluorescence; activity, negative = inhibition: at 115 µM (top of the series). The gist of the method:
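Released BODIPY-GDP fluoresces less than Rap1-bound BODIPY-GDP; the signal is followed at 480/540 nm at 5-min intervals over 30 min, after 5 min at room temperature. Reactions contain 100 nM EPAC1, 250 nM RAP1B-BODIPY-GDP and 50 uM GDP; results are normalized to ATA and DMSO.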
(qHTS replaces the single test concentration by a dilution series.)

Test [2] has the same target. As to the kind of experiment: Confirmatory qHTS for agonist of cAMP-regulated guanine nucleotide exchange factor 3 (EPAC1) (AID 1645881).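 Also: EPAC1 catalysed release of BODIPY-GDP from Rap1B seen as fluorescence loss; 100% = effect of cAMP agonist control; nearly all actives have a fitted effect of over 75% in size.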
In test [3] the target is Rap guanine nucleotide exchange factor 4 (Homo sapiens) (UniProt Q8WZA2). Description: Confirmatory qHTS for agonist of cAMP-regulated guanine nucleotide exchange factor 4 (EPAC2) (AID 1645884).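 Also: nucleotide exchange releases bodipy-GDP from Rap1 and this lowers its fluorescence; % is scaled to controls: 0 for no effect and ±100 for the full control effect; nearly all actives have a fitted effect of over 65% in size.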
Test [4] has the same target. Description: Confirmatory qHTS for antagonist of cAMP-regulated guanine nucleotide exchange factor 4 (EPAC2) (AID 1645885). Also: nearly all actives have a fitted effect of over 25% in size. Also: potency is read from the fitted curve at half-maximal effect. As to activity change, negative = inhibition: % is scaled to controls: 0 for no effect and ±100 for the full control effect.
Test [5] addresses Rap guanine nucleotide exchange factor 3 (Homo sapiens) (UniProt O95398). Description: Counterscreen qHTS for antagonist of cAMP-regulated guanine nucleotide exchange factor 3 (EPAC1) (AID 1645888). Also: % of control where 0% means no effect. The gist of the method:
(§1)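 Rap1B-BODIPY-GDP 250 nM + GDP 50 uM; cpds 7-pt, final 9.74 nM–152 uM (activator mode) or from 7.32 nM upwards (inhibitor mode); RT; FI 480/540 nm at 5 and 30 min, then ± cAMP, reread.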

Test [6] shares this target. Description: Counterscreen qHTS for agonist of cAMP-regulated guanine nucleotide exchange factor 3 (EPAC1) (AID 1645889). Also: nearly all actives have a fitted effect of over 40% in size. Also: potency is read from the fitted curve at half-maximal effect. As to activation: % of control where 0% means no effect. The method, boiled down: as §1
For orientation: Counterscreens check selectivity or assay interference.

The structures appear in SMILES notation. Records with an inconclusive call do not appear. Values without a mark were called inactive. Activity calls are given as the source filed them. Calls follow the shape of the dose curve; as a rule, active = well fitted curve in the direction sought with a large enough effect; inconclusive = small, poorly fitted or top-dose-only effect, or another doubt; inactive = no such curve, though single readings can be large; an effect the other way counts as inactive or inconclusive.

Chain of Rap guanine nucleotide exchange factor 3 (Homo sapiens) (O95398 whole entry, looked up): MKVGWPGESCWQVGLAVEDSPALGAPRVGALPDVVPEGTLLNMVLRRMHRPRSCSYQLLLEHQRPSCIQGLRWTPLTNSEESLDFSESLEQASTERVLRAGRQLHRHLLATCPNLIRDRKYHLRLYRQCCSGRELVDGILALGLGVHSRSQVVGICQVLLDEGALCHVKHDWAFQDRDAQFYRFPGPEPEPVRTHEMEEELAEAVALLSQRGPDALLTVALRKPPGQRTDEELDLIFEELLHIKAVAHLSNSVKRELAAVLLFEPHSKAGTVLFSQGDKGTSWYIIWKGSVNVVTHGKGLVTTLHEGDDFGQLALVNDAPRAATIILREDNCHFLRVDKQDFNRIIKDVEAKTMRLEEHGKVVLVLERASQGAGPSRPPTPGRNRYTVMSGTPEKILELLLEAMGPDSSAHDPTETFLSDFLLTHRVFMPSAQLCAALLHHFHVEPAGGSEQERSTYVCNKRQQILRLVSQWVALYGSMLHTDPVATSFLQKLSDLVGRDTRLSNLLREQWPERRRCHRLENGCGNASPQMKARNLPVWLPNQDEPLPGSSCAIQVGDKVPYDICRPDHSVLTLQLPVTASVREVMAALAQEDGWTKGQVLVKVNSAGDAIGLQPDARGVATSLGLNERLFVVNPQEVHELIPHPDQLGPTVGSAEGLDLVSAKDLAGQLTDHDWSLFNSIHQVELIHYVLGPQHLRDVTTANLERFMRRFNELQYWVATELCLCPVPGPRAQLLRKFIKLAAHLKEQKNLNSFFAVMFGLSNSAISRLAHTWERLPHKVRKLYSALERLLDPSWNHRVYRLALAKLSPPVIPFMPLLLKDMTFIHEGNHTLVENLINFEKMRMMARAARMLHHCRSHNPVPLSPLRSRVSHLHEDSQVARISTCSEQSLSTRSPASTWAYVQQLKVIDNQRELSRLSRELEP
Chain of Rap guanine nucleotide exchange factor 4 (Homo sapiens) (Q8WZA2 whole entry, looked up): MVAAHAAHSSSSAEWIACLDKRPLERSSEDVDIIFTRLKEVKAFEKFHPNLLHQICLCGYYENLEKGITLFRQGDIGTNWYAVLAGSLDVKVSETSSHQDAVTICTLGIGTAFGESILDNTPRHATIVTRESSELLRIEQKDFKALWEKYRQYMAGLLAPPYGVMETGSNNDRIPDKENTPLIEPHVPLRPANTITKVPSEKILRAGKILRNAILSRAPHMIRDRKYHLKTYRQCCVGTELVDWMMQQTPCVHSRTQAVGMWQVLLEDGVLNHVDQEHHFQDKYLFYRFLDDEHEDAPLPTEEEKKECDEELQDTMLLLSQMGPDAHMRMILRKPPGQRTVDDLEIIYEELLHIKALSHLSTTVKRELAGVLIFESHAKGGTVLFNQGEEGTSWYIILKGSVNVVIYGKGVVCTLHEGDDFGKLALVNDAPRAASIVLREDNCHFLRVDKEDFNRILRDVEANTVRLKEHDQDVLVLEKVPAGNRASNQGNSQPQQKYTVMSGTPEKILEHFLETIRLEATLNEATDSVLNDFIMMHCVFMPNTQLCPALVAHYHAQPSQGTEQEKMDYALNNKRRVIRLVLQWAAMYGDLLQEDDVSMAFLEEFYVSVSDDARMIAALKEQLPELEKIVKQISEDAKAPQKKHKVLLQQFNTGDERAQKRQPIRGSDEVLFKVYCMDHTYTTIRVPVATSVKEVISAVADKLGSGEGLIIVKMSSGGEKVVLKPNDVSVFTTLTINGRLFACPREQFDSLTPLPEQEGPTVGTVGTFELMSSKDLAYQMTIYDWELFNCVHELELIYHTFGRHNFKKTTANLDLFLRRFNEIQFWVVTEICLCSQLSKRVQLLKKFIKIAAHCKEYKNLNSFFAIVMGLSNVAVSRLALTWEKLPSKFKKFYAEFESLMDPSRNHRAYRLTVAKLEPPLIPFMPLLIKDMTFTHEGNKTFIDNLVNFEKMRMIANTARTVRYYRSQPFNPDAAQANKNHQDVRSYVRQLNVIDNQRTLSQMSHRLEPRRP

`O=C1C(=Cc2ccco2)CCC1=Cc1ccco1`: the Potency result in test [1], in test [2], in test [3], in test [5] and in test [6] was “inactive” throughout. In addition, the Potency in test [4] is 60.1 µM (active).
`CCOC(=O)c1c(-c2ccc(OC)cc2)csc1/N=C/C1=C(O)CCCC1=O`: the Potency entry in test [1], in test [2] and in test [4] was “inactive” in each case. The activation in test [3] is 4.43% [at 17.1 µM, percent relative to cAMP agonist control]; in test [6] it was 11.3% [at 30.8 µM]. In test [5], the activity change, negative = inhibition is -7.43% [at 30.8 µM].
`O=C(O)CSc1cc(C(=O)c2ccccc2O)cn2c(=O)c3c(-c4ccccc4)csc3nc12`: the Potency entry in test [1], in test [2] and in test [4] was “inactive” each time. For the same molecule, the activation in test [3] was -8.3% [at 17.1 µM, percent relative to cAMP agonist control]; in test [6] it was 17.9% [at 30.8 µM]. Besides, the activity change, negative = inhibition in test [5] was -7.65% [at 30.8 µM].
As for `[O-][n+]1c2ccccc2[n+]([O-])c2cc(O)ccc21`, in test [1], the Potency is 37.9 µM (active). Besides, the Potency result in test [2], in test [3], in test [4], in test [5] and in test [6] was “inactive” each time.
Turning to `COc1cc(/C=C(\C#N)c2nc3ccc(C)cc3[nH]2)cc([N+](=O)[O-])c1O`, the Potency in test [1] is 33.8 µM (active); in test [4] it was 75.7 µM (active). Besides, the Potency entry in test [2], in test [3], in test [5] and in test [6] was “inactive” each time.
For the molecule `COc1ccc([C@@H]2[C@@H]3C(=O)N(C(C)(C)C)C(=O)[C@@H]3[C@]3(Cc4ccccc4)C(=O)N(c4cccc(Br)c4)C(=O)N23)cc1`, the Potency result in test [1], in test [2] and in test [4] was “inactive” throughout. Further, the activation in test [3] is 2.72% [at 17.1 µM, percent relative to cAMP agonist control]; in test [6], 10.3% [at 30.8 µM]. The activity change, negative = inhibition in test [5] is -15.9% [at 30.8 µM].
Turning to `COc1ccc(S(=O)(=O)NC(CCSC)C(=O)NC2CCCCC2)cc1` (stereo not given), the Potency entry in test [1], in test [2], in test [3], in test [4], in test [5] and in test [6] was “inactive” each time.
Regarding `Cc1[nH]n(-c2ccccc2)c(=O)c1C(c1ccc(C(=O)O)cc1)c1c(C)[nH]n(-c2ccccc2)c1=O`, the Potency result in test [1], in test [2], in test [3], in test [4] and in test [5] was “inactive” throughout. The Potency in test [6] is 1.78 µM (active).
For the molecule `Cc1cccc(NC(=O)C2CCCN(S(=O)(=O)c3ccc4c(c3)oc(=O)n4C)C2)c1` (stereo not given), the Potency result in test [1], in test [2] and in test [4] was “inactive” in each case. For the same molecule, the activation in test [3] was 3.99% [at 17.1 µM, percent relative to cAMP agonist control]; in test [6] it was 7.38% [at 30.8 µM]. In test [5], the activity change, negative = inhibition was -11.5% [at 30.8 µM].
Consider `CC(C)Oc1nc(-c2ccccc2Cl)nc2ccccc12`, for which the Potency result in test [1], in test [2], in test [3], in test [4], in test [5] and in test [6] was “inactive” each time.
For the molecule `Cn1cccc1/C=C1\CCC/C(=C\c2cccn2C)C1=O`, the Potency in test [1] is 75.7 µM (active); in test [4], 75.7 µM (active); in test [6], 39.8 µM (active). For the same molecule, the Potency result in test [2], in test [3] and in test [5] was “inactive” in each case.
With `Cc1ccccc1NC1c2ccccc2C(=O)N1Cc1ccco1` (stereo not given), the Potency result in test [1], in test [2] and in test [4] was “inactive” each time. Also, the activation in test [3] is 2.58% [at 17.1 µM, percent relative to cAMP agonist control]; in test [6], 17.8% [at 30.8 µM]. Moreover, the activity change, negative = inhibition in test [5] was -11.4% [at 30.8 µM].
As to `O=C(O)CCn1cc(C2CC(c3ccccc3)=NN2c2ccccc2)c(-c2ccccc2)n1` (stereo not given), the Potency entry in test [1], in test [2], in test [3], in test [4], in test [5] and in test [6] was “inactive” each time.
`CC(=O)NNC(=O)c1sc(=S)n2c1[nH]c(=O)c1sccc12`: the Potency in test [1] is 37.9 µM (active). Moreover, the Potency result in test [2], in test [3], in test [4], in test [5] and in test [6] was “inactive” in each case.
Regarding `COc1cccc2c1OC1(C)CC2/C(=C(\C)O)C(=O)N1` (stereo not given), the Potency entry in test [1], in test [2], in test [3], in test [4], in test [5] and in test [6] was “inactive” throughout.
On to `Cc1ccc(Nc2ccc(N3CCN(C(=O)c4ccc([N+](=O)[O-])cc4)CC3)nn2)cc1`, for which the Potency entry in test [1], in test [2], in test [3], in test [4], in test [5] and in test [6] was “inactive” throughout.
Take `Cc1cc(-c2nn(-c3ccccc3F)cc2CN2CCCC(O)C2)c(C)s1` (stereo not given): the Potency result in test [1], in test [2] and in test [4] was “inactive” in each case. Moreover, the activation in test [3] was 2.57% [at 17.1 µM, percent relative to cAMP agonist control]; in test [6], 23.9% [at 30.8 µM]. Further, the activity change, negative = inhibition in test [5] is -17.9% [at 30.8 µM].
Take `N#Cc1c(-c2cccs2)nc(SCc2ccc(Cl)cc2)[nH]c1=O`: in test [1], the Potency was 42.6 µM (active). The Potency result in test [2], in test [3], in test [4], in test [5] and in test [6] was “inactive” each time.
Consider `CCc1cc2c(=O)c(-c3nc4ccccc4n3C)coc2c(CN2CCCCC2C)c1O` (stereo not given), for which the Potency result in test [1], in test [2], in test [3], in test [4], in test [5] and in test [6] was “inactive” each time.
As for `CCc1nnc(NS(=O)(=O)c2ccc(NCc3cc(Cl)ccc3O)cc2)s1`, the Potency in test [1] was 39.8 µM (active). Besides, the Potency entry in test [2] and in test [4] was “inactive” each time. The activation is -0.696% [at 17.1 µM, percent relative to cAMP agonist control] in test [3] and 11.7% [at 30.8 µM] in test [6]. For the same molecule, the activity change, negative = inhibition in test [5] is -8.7% [at 30.8 µM].
